Only some compounds are listed: those with a hit (about 2% of all), similar ones and a draw of the others.
NR2F2 inh – inhibitors of human COUP-TFII (NR2F2) | P24468 | HEK293T NGFI-A luciferase reporter, luminescence | inhibition, % at 8.6 µM | 0.7% of 370,000 active | AID 686940;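 active means inhibition above a per-plate cutoff, mean inhibition of test wells between control levels plus 3 SD, cut at about 38% in these data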;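 further: cells cotransfected with COUP-TFII expression vector driving the NGFI-A reporter; 0% = median of COUP-TF2 test wells and 100% = reporter-only cells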
Target sequence (P24468 whole entry, looked up): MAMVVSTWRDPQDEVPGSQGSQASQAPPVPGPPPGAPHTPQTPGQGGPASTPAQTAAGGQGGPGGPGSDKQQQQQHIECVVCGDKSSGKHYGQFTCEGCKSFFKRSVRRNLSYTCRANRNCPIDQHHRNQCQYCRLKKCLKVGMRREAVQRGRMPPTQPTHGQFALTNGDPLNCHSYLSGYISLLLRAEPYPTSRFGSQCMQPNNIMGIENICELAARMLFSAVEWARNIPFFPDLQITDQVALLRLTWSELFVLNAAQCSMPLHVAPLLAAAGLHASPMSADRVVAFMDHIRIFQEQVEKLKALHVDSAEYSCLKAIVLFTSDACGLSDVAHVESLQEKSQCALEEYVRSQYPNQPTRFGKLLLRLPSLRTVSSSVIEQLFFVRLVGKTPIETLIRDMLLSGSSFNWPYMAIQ
697 NFkB inh – lowers PMA/ionomycin-induced NF-kB signal in 697 B cells. 697 B-cell NF-kB luciferase reporter, 16 h. inhibition, % at 4 µM. 0.33% of 330,000 active. AID 435022; in the data active means inhibition above about 35%
GalR3 antagonist – antagonists of human GalR3. O60755. HEK293 GalR3-CNG cAMP membrane potential fluorescence; galR3 body fused to GalR1 C-terminus. 0.44% of 360,000 active. inhibition, % at 3 µM;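 active means inhibition above the screen-wide average plus 3 SD, cut at about 13% in these data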;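 further: forskolin and galanin both at EC90 stimulate the cells; cAMP rise reported by CNG channel membrane potential dye signal; 0% = forskolin plus galanin with DMSO and 100% = forskolin alone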
Jurkat NFkB inh – lowers PMA/ionomycin-induced NF-kB signal in Jurkat cells; PMA/ionomycin-induced NF-kB luciferase reporter, luminescence; inhibition, % at 4 µM; 0.53% of 330,000 active; in the data active means inhibition above about 50%
Gli-Sufu block – blocks Gli-Sufu signaling in a luciferase reporter; Sufu-KO-LIGHT fibroblasts, Gli luciferase reporter luminescence; inhibition, % at 5 µM; 0.74% of 340,000 active;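 active means inhibition above about 55%, limit read from the data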;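 further: 0% = DMSO-treated cells and 100% = wells with medium but no cells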
VP16 Luc counter – VP16 inhibition counter-screen for COUP-TFII; shares compounds with NR2F2 inh; HEK293 Gal4-VP16 luciferase reporter, luminescence; inhibition, % at 8.5 µM; 25% of 2,500 active; AID 687007; in the data active means inhibition above about 13%
COUP-TFII conf – confirmation of human COUP-TFII (NR2F2) inhibitors. shares compounds with NR2F2 inh. HEK293 NGFI-A luciferase reporter, luminescence. inhibition, % at 8.5 µM. 45% of 2,500 active;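 active means mean inhibition over three repeats above a set limit taken from the earlier primary screen, cut at about 38% in these data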;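 further: 100% = cells given the luciferase reporter alone without the COUP-TF2 vector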
Starred values were filed as active, the others as inactive.

`ON=C1c2cc(OCCN3CCCCC3)ccc2-c2ccc(OCCN3CCCCC3)cc21` gave 697 NFkB inh -2.6, Jurkat NFkB inh -5.1 and Gli-Sufu block 16.8.
For CN(CC(=O)Nc1cccc(S(=O)(=O)N2CCCC2)c1)CC(=O)Nc1ccc(Cl)c(C(F)(F)F)c1 the results were NR2F2 inh 42.3*, 697 NFkB inh -28.9, GalR3 antagonist -2.1, Jurkat NFkB inh 28.7, Gli-Sufu block 28.5, VP16 Luc counter 2.7 and COUP-TFII conf 10.6.
O=C(CSc1nc2ccccc2nc1N1CCCCC1)N1CCN(S(=O)(=O)c2ccccc2)CC1 was read as NR2F2 inh -2.9.
For Cc1nn(-c2ccccc2)c(C)c1/C=N/NC(=O)c1cc(C2CC2)[nH]n1 the results were NR2F2 inh -5.4, 697 NFkB inh 10.7, GalR3 antagonist -0.2, Jurkat NFkB inh -5.6 and Gli-Sufu block -2.0.
CCCCCc1cc(O)c2c(C)cc(=O)oc2c1 was read as NR2F2 inh 41.5*, 697 NFkB inh -8.5, GalR3 antagonist -6.2, Jurkat NFkB inh 1.1, Gli-Sufu block 11.4, VP16 Luc counter -20.3 and COUP-TFII conf -3.4.
Screening COc1ccccc1OCC(=O)NNC(=O)C1CCN(c2ncnc3sc(C)c(C)c23)CC1 returned NR2F2 inh 1.9, 697 NFkB inh 3.5, GalR3 antagonist -4.8, Jurkat NFkB inh 0.1 and Gli-Sufu block -8.4.
Screening CCc1ccc(NC(=O)C2CCN(S(=O)(=O)c3ccc4c(c3)NC(=O)C(C)S4)CC2)cc1 (stereo not given) returned NR2F2 inh 58.3*, 697 NFkB inh 9.4, GalR3 antagonist -9.5, Jurkat NFkB inh 25.5, Gli-Sufu block 25.9, VP16 Luc counter 7.9 and COUP-TFII conf 39.5*.
O=C(Nc1cccc(S(=O)(=O)Nc2ccccc2Cl)c1)c1ccc(Cl)nc1 was read as NR2F2 inh 47.5*, 697 NFkB inh -10.4, GalR3 antagonist -0.4, Jurkat NFkB inh 22.7, Gli-Sufu block 35.1, VP16 Luc counter 9.9 and COUP-TFII conf 40.0*.
`CCCCN1CCS(=O)(=O)N(Cc2cn(Cc3ccccc3Br)nn2)C(C(=O)OC)C1` (stereo not given) gave NR2F2 inh -9.5.
`C=CCOC(=O)N[C@H](c1cccc(OC)c1)[C@H](C)/C=C/CC(=O)OC` gave NR2F2 inh -7.8.
Screening c1ccc(CN2CCC(CNc3ncnc4ccccc34)C2)cc1 (stereo not given) returned NR2F2 inh 41.1*, GalR3 antagonist -6.4, Gli-Sufu block 23.1, VP16 Luc counter -0.7 and COUP-TFII conf 15.4.
Screening NC(=S)NN=C1c2cc(OCCN3CCOCC3)ccc2-c2ccc(OCCN3CCOCC3)cc21 returned NR2F2 inh 68.3*, 697 NFkB inh -35.9, GalR3 antagonist -10.4, Jurkat NFkB inh 49.6, Gli-Sufu block 8.3, VP16 Luc counter 9.7 and COUP-TFII conf 80.2*.
Screening O=C(CCc1ccc(S(=O)(=O)N2CCOCC2)cc1)Nc1nc(COc2ccccc2)cs1 returned NR2F2 inh 39.4*, 697 NFkB inh -3.7, GalR3 antagonist -10.2, Jurkat NFkB inh 17.9, Gli-Sufu block 18.0, VP16 Luc counter -2.2 and COUP-TFII conf 17.5.
`CN(c1ccc(C(=O)N2CCN(Cc3ccc4c(c3)OCO4)CC2)cc1)S(=O)(=O)c1ccccc1` gave NR2F2 inh 47.6*, 697 NFkB inh -2.4, GalR3 antagonist -7.1, Jurkat NFkB inh 33.4, Gli-Sufu block 7.1, VP16 Luc counter 8.5 and COUP-TFII conf 34.8.
For CCOC(=O)C1CCN(CC(=O)Nc2c(C(=O)OC)[nH]c3ccc(Cl)cc23)CC1 the results were NR2F2 inh 41.5*, 697 NFkB inh -13.0, GalR3 antagonist -5.0, Jurkat NFkB inh 24.0, Gli-Sufu block -6.7, VP16 Luc counter 3.6 and COUP-TFII conf 32.4.
`C=CCN(CC#Cc1ccccc1)CC=C` gave NR2F2 inh -4.6.
`CC1OC(CC(=O)O)CC2=C1C(=O)c1c(O)cccc1C2=O` (stereo not given) gave NR2F2 inh 104.8*, GalR3 antagonist 6.4, Gli-Sufu block 91.4*, VP16 Luc counter 98.2* and COUP-TFII conf 109.6*.
